Values joined by “and” are separate entries in the source; they are usually repeats but may differ in a detail not shown here. Equal values may be shown once. Records with an inconclusive call do not appear. Active and inactive are the calls of the source. How the source made its calls, unless noted: active means hit-call score of the fitted dose curve at least 0.9, where 1 is the maximum; inactive means score below 0.9.
Columns and labels:
[1] = IUF_NPC2-5_cell_number_120hr: Cell Number Assessment at 120 hours in the Leibniz Research Institute for Environmental Medicine (IUF) Neural Progenitor Cell Migration and Differentiation Assay (NPC2-5) (AID 2284308);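 further: count of Hoechst-stained nuclei in migration zone around plated human neural progenitor spheres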
In short: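 Primary human fetal neural progenitor spheres (GW 16-19, 0.3 mm) plated on poly-D-lysine/laminin in N2 differentiation medium, exposed from day 0 for 120 h with half-medium refresh at day 3; Hoechst-positive nuclei counted in migration area versus DMSO control.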

[2] = IUF_NPC2-5_viability_120hr: Viability Assessment at 120 hours in the Leibniz Research Institute for Environmental Medicine (IUF) Neural Progenitor Cell Migration and Differentiation Assay (NPC2-5) (AID 2284312)
In short: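 Human fetal (GW 16-19) neural progenitor spheres of 0.3 mm were plated on poly-D-lysine/laminin in N2 differentiation medium and exposed from day 0 for 120 h, with half-medium refresh at day 3. Viability was read as alamar blue resazurin-to-resorufin fluorescence against DMSO.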

[3] = CCTE_Mundy_HCI_iCellGluta_NOG_NeuriteLength: CCTE's Neurite Outgrowth Assay in iCellGluta cells for Neurite Length, Mundy Lab (AID 2284318; active means hit-call score of the fitted dose curve at least 0.9, where 1 is the maximum)
In short: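 Automated high-content imaging of betaIII-tubulin (Alexa Fluor-488) and Hoechst-stained cells gave neurite length, normalized to the DMSO baseline.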

[4] = VALA_TUBHUV_Agonist_CellCount: Viability Assessment in the VALA Sciences human Umbilical Vein Endothelial Tubule Formation (TUBHUV) Agonism Assay (AID 2284309; active means hit-call score of the fitted dose curve at least 0.9, where 1 is the maximum)
In short: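 HUVEC co-cultured 1:3 with HDF for 3 days in 10 ng/ml VEGF, then compounds added in VEGF medium for a further 3 days (72 h). Nuclear-stain/CD31 imaging cell count. Positive-direction fit versus 0.1% DMSO vehicle.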

[5] = VALA_MIGHUV2_WoundArea: VALA Sciences human Umbilical Vein Endothelial Cell Migration (MIGHUV) Assay, Area of Scratch Wound after Recovery (AID 2284316; active means hit-call score of the fitted dose curve at least 0.9, where 1 is the maximum)
In short: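 HUVEC seeded at 9000 cells/well, scratched after 24 h; test chemical added within 30 min, 6-point concentration response in triplicate (0.1% DMSO vehicle). After 24 h wound recovery, cells fixed and Hoechst-stained nuclei in wound area imaged; Cytochalasin D reference control.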

[6] = system: IYD (gene 389434); assay: CCTE_GLTED_hIYD: CCTE's human Iodotyrosine Deiodinase (xIYD) Inhibition Assay, Great Lakes Toxicology and Ecology Division (GLTED) Lab (AID 2284317; active means hit-call score of the fitted dose curve at least 0.9, where 1 is the maximum;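 further: cell-free human IYD enzyme made in baculovirus insect cells; iodide freed from monoiodotyrosine measured by cerium arsenite color change at 420 nm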)
In short: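 First, recombinant human IYD (baculovirus-insect cells), MIT and chemical incubated 3 h. Next, iodide isolated on Dowex. Finally, Sandell-Kolthoff rate read at 420 nm, with platewise normalization to MNT and solvent controls.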

[7] = VALA_TUBIPS_Antagonist_TubuleLength: VALA Sciences human iPS-derived Endothelial Tubule Formation (TUBIPS) Antagonist Assay (AID 2284313; active means hit-call score of the fitted dose curve at least 0.9, where 1 is the maximum)
In short: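 Cells grown 3 days with 10 ng/ml VEGF, then exposed to compounds in VEGF medium for another 3 days. After fixation, nuclear stain and CD31 immunofluorescence imaging gave mean total tubule length against 0.1% DMSO; suramin (100 uM) inhibition control.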

With `CCOP(=S)(Oc1cnc(C(C)(C)C)nc1)OC(C)C` (stereo not drawn) the outcome [1] was “inactive”, the outcome [2] was “inactive” and the AC50 [3] was 21 µM (active).
With `CON=C(C(=O)OC)c1ccccc1CON=C(C)c1cccc(C(F)(F)F)c1` the outcome [1] was “inactive”, the outcome [2] was “inactive” and the AC50 [3] was 13.3 µM (active).
In the case of `C=C(C)[C@H]1Cc2c(ccc3c2O[C@@H]2COc4cc(OC)c(OC)cc4[C@@H]2C3=O)O1`, the AC50 [1] was 0.00141 µM (active), the AC50 [2] was 267 nM (active) and 1.57 nM (active) and the AC50 [3] was 0.121 µM (active).
In the case of `CCOP(=S)(OCC)OC(Cl)C(Cl)(Cl)Cl` (stereo not drawn), the outcome [1] was “inactive”, the outcome [2] was “inactive” and the outcome [3] was “inactive”.
In the case of `CN(C)[C@@H]1C(=O)C(C(N)=O)=C(O)[C@@]2(O)C(=O)C3=C(O)c4c(O)cccc4[C@@](C)(O)[C@H]3[C@H](O)[C@@H]12`, the AC50 [1] was 72.5 µM (active), the outcome [4] was “inactive” and the outcome [2] was “inactive”. The AC50 [5] was 50 µM (active) and the AC50 [3] was 24.6 µM (active).
With `CSC1=N[C@@](C)(c2ccccc2)C(=O)N1Nc1ccccc1` the outcome [1] was “inactive”, the outcome [2] was “inactive” and the outcome [3] was “inactive”.
In the case of `CCOP(=O)(OCC)Oc1cc(C)nc(C(C)C)n1`, the outcome [1] was “inactive”, the outcome [2] was “inactive” and the outcome [6] was “inactive”. The outcome [3] was “inactive”.
With `CCOP(=S)(OCC)Oc1cc(C)nc(C(C)C)n1` the outcome [1] was “inactive” and the outcome [2] was “inactive”.
For `CC(C)[C@H](C(=O)O[C@H](C#N)c1cccc(Oc2ccccc2)c1)c1ccc(Cl)cc1`, the outcome [6] was “inactive”.
In the case of `CCOP(=S)(OCC)SCCSCC`, the outcome [1] was “inactive” and the outcome [2] was “inactive”.
With `COP(=O)(OC)OC(Br)C(Cl)(Cl)Br` (stereo not drawn) the AC50 [1] was 25.7 µM (active), the outcome [2] was “inactive” and the AC50 [3] was 13.5 µM (active).
In the case of `CCOP(=O)(NC(C)C)Oc1ccc(SC)c(C)c1` (stereo not drawn), the outcome [1] was “inactive”, the outcome [2] was “inactive” and the outcome [3] was “inactive”.
In the case of `CCOC(=O)CC(SP(=O)(OC)OC)C(=O)OCC` (stereo not drawn), the outcome [1] was “inactive” and the outcome [2] was “inactive”.
In the case of `CC1=NNC(=O)N(/N=C/c2cccnc2)C1`, the outcome [1] was “inactive”, the outcome [4] was “inactive” and the outcome [2] was “inactive”. The outcome [7] was “inactive”, the outcome [5] was “inactive” and the outcome [3] was “inactive”.

From PubChem BioAssay (EPA / NIEHS)
